The source of these data is PubChem BioAssay (Tox21).

Unmarked numbers belong to inactive results. Inconclusive results are not listed. Active and inactive are the calls of the source. Unless noted, calls follow the shape of the full dose curve.

A short description of assay [1]: qHTS assay to identify small molecule agonists of the sonic hedgehog signaling (Shh) pathway (AID 1259368).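 Also: NIH/3T3-derived 3T3Gli1-Luc cells carrying a stable Gli1-driven firefly luciferase reporter; series mostly up to about 92 µM; nearly all actives have a fitted effect of over 15% in size.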 The gist of the method:
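3T3Gli1-Luc (NIH/3T3 clone, stable Gli1-Luc); 4 hr pre-incubation, then cpd in DMSO 24 hr, 37 C/5% CO2; luciferase reagent 30 min RT; luminescence.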

Assay [2] in a line: qHTS assay to identify small molecule antagonists of the sonic hedgehog signaling (Shh) pathway (AID 1259369). Also: nearly all actives have a fitted effect of over 45% in size. The gist of the method:
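3T3Gli1-Luc, conditioned-medium-stimulated, 24hr cpd, 37C/5% CO2; Gli1-driven firefly Luc luminescence after 30min RT with luciferase reagent. Cells plated 4hr before cpd.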

Assay [3] can be described thus: qHTS assay to identify small molecule agonists of the androgen receptor (AR) signaling pathway in the presence of an antagonist - cell viability counter screen (AID 1259379; active = well fitted curve in the direction sought with a large enough effect in the repeat runs; an effect the other way counts as inactive or inconclusive;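 also: MDA-kb2 human breast cancer cells carrying an MMTV luciferase reporter; series mostly up to about 92 µM; nearly all actives have a fitted effect of over 25% in size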). In outline: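 Cells: MDA-kb2 (MMTV-luc, AR and GR elements), 3,000/well, 5 hr settle. Added: nilutamide 3.0uM final, then compounds (15 conc.). Incubation: 16 hr, 37C, no CO2. Read-out: CellTiter-Fluor, 1 hr, fluorescence.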

Assay [4] in a line: qHTS assay to identify small molecule agonists of the estrogen receptor beta (ER-beta) signaling pathway - cell viability counter screen (AID 1259380; active = well fitted curve in the direction sought with a large enough effect in the repeat runs; an effect the other way counts as inactive or inconclusive; also: nearly all actives have a fitted effect of over 30% in size; also: potency is read from the fitted curve at half-maximal effect). In outline: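 HEK293T ER-beta-UAS-bla; 2% CS-FBS; 6 hr pre-plate, 16 hr cpd at 37C/5% CO2; LiveBLAzer read first, then CellTiter-Glo 30 min RT, luminescence.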
For orientation: Quantitative high-throughput screening tests each substance at several concentrations.

The target in assay [5] is Estrogen receptor (Homo sapiens) (UniProt P03372). Kind of assay: qHTS assay to identify small molecule agonists of the estrogen receptor alpha (ER-alpha) signaling pathway in the presence of an antagonist (AID 1259383). Also: nearly all actives have a fitted effect of over 15% in size. Also: potency is read from the fitted curve at half-maximal effect. As to activation: top concentration of the series differs between compounds. The gist of the method:
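VM7Luc4E2, endog. ER-alpha + 4×ERE-luc; charcoal-stripped FBS, phenol red-free, 5 d; 24hr plating; +10.0nM ICI-182,780 (final); cpds 15 conc, 22hr, 37C/5% CO2; ONE-Glo luminescence.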

The nature of assay [6]: qHTS assay to identify small molecule antagonists of the estrogen receptor beta (ER-beta) signaling pathway - cell viability counter screen (AID 1259382; active = well fitted curve in the direction sought with a large enough effect in the repeat runs; an effect the other way counts as inactive or inconclusive; also: series mostly up to about 92 µM; nearly all actives have a fitted effect of over 55% in size). In outline:
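Cells: ER-beta-UAS-bla HEK293T, 2,000/well, 2% CS-FBS, 6 hr settle. Cpd + E2 (1nM final), 16 hr, 37C/5% CO2. Bla FRET substrate 2 hr RT, then CellTiter-Glo 30 min RT, luminescence.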

Assay [7] can be described thus: qHTS assay to identify small molecule agonists or antagonists of the thyroid stimulating hormone receptor (TSHR) signaling pathway - wild type cell line counter screen (AID 1259384). In outline: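 Wild-type Hek293 cells, 800/well, 18 h at 37C, then compound with Ro20-1724 for 30 min RT. cAMP by HTRF (cAMP-d2/anti-cAMP cryptate), 1 h RT, fluorescence read. 15 concentrations, triplicates.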

Assay [8] concerns the target Estrogen receptor beta (Homo sapiens) (UniProt Q92731). Nature of the assay: qHTS assay to identify small molecule agonists of the estrogen receptor beta (ER-beta) signaling pathway (AID 1259377; active = well fitted activation curve with a large enough effect in the signal ratio in the repeat runs, not every such curve was filed as active; the % refers to the signal ratio). The gist of the method: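 Ratiometric beta-lactamase FRET read-out came after 2 h substrate loading at room temperature. It followed 16 h compound treatment at 37C of GripTite HEK293T cells carrying a UAS-bla reporter, plated in 2% charcoal-stripped FBS medium.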

Assay [9] has the same target. Kind of assay: qHTS assay to identify small molecule antagonists of the estrogen receptor beta (ER-beta) signaling pathway (AID 1259378; active = well fitted inhibition curve with a large enough effect in the signal ratio in the repeat runs, not every such curve was filed as active; the % refers to the signal ratio; also: potency is read from the fitted curve at half-maximal effect). In outline: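 ER-beta-UAS-bla HEK293T cells in 2% charcoal-stripped FBS medium treated with compound plus 1nM final 17-beta-estradiol for 16 hr at 37C. Beta-lactamase reporter read by FRET substrate fluorescence after 2 hours at room temperature.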

The target in assay [10] is Androgen receptor (Homo sapiens) (UniProt P10275). Kind of assay: qHTS assay to identify small molecule agonists of the androgen receptor (AR) signaling pathway in the presence of an antagonist (AID 1259381). Also: nearly all actives have a fitted effect of over 15% in size. In outline:
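MDA-kb2 cells, 3,000/well, rested 5hr at 37C/0% CO2 → nilutamide 3.0uM final or buffer → compounds, 15 conc. → 16hr at 37C → ONE-Glo, 30min RT → luminescence.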

Sequence of Estrogen receptor (Homo sapiens) (P03372 whole entry, looked up): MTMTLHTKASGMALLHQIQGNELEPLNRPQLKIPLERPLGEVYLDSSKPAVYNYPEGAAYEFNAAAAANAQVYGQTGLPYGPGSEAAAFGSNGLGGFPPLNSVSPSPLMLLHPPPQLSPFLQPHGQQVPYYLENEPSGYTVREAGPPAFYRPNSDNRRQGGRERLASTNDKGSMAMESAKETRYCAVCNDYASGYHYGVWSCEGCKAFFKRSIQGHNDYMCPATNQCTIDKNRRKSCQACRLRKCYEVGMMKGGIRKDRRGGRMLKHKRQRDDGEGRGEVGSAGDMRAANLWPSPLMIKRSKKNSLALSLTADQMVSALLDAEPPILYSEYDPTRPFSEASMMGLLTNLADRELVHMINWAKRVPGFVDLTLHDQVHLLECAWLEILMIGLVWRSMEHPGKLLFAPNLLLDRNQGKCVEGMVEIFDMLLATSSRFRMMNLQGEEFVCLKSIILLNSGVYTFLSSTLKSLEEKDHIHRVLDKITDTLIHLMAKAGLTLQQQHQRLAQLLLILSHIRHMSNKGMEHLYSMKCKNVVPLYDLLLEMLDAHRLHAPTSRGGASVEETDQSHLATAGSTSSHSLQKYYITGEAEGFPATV
Sequence of Estrogen receptor beta (Homo sapiens) (Q92731 whole entry, looked up): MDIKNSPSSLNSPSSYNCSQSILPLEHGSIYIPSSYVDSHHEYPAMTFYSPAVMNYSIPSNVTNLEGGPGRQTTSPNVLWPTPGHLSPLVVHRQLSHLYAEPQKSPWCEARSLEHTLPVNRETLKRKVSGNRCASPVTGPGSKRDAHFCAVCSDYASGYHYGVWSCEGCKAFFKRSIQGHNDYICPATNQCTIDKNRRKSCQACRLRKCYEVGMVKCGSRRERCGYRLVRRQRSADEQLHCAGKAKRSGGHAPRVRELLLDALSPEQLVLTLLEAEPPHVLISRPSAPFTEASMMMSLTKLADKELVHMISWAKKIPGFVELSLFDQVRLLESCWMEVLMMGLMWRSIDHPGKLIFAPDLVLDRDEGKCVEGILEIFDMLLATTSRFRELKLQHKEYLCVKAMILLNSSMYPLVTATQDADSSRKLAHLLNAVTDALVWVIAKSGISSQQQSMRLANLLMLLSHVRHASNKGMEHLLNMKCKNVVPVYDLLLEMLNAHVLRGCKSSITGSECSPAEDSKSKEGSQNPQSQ
Sequence of Androgen receptor (Homo sapiens) (P10275 whole entry, looked up): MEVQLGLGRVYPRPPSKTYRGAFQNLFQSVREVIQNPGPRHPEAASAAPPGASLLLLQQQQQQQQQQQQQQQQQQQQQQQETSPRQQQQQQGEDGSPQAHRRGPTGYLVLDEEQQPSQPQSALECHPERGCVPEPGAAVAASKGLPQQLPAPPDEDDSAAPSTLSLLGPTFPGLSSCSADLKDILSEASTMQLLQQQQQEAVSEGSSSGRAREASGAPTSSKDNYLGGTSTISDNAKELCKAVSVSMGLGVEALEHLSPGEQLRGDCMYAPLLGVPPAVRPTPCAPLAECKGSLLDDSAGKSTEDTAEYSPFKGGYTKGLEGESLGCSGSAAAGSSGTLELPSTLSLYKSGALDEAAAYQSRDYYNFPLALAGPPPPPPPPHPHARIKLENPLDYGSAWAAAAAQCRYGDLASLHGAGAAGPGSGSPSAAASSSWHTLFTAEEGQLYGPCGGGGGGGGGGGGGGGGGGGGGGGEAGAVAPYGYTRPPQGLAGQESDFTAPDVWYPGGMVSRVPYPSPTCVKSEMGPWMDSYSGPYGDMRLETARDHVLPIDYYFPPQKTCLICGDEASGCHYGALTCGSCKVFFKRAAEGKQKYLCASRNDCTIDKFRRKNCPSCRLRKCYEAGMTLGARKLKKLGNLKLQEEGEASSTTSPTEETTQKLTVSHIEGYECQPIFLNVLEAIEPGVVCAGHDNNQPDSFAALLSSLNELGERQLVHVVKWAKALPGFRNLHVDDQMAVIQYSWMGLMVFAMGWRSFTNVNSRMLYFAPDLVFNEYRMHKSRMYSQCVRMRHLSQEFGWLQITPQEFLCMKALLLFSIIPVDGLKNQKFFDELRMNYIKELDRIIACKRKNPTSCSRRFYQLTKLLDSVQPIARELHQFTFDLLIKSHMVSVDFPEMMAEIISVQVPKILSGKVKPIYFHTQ

`CC(C)c1ccc2oc3nc(N)c(C(=O)O)cc3c(=O)c2c1`: the Potency entry in assay [1], in [2], in assay [3] and in assay [5] was “inactive” throughout. The Potency in [4] is 23.7 µM (active).
Turning to `CCO[Si](CCCN=C=O)(OCC)OCC`, the Potency entry in assay [1], in assay [2], in assay [3], in assay [4], in [6] and in assay [5] was “inactive” each time. Further, the result in assay [7] was inactive.
With `CC(C)N1C(=O)c2ccccc2C1=O`, the Potency entry in [1], in assay [2], in assay [3], in assay [4], in assay [6] and in [5] was “inactive” each time. Moreover, in assay [7], the call was inactive.
Turning to `CO[Si](CCCNCCC[Si](OC)(OC)OC)(OC)OC`, the Potency entry in [1], in assay [2], in [3], in assay [4], in [6] and in assay [5] was “inactive” each time. The compound was classed as inactive in assay [7].
Take `CC(C)CCCC(C)CCCC(C)CCCCC(C)CCCC(C)CCCC(C)C` (stereo not drawn): the Potency result in [1], in assay [2], in assay [3], in assay [4] and in assay [6] was “inactive” each time. Also, the compound was called inactive in assay [7].
For the compound `CC(C)=CC(=O)O`, the Potency result in [1], in assay [2], in assay [3], in assay [4], in assay [6] and in assay [5] was “inactive” throughout. The result in assay [7] was inactive.
Regarding `C=C(C)C(=O)OCCC(C)OC(=O)C(=C)C` (stereo not drawn), the Potency entry in assay [1], in [2], in assay [3], in assay [4], in assay [6] and in [5] was “inactive” each time. Moreover, the result in [7] was inactive.
As for `COc1cc(O)cc(O)c1`, the Potency entry in [1], in [2], in assay [3], in [4], in [6] and in assay [5] was “inactive” each time. Besides, the outcome in assay [7] was inactive.
With `CC(=O)CCc1ccc(O)cc1`, the Potency entry in assay [1], in [2], in assay [3], in [4], in assay [6] and in assay [5] was “inactive” in each case. The compound was called inactive in assay [7].
As for `C=C(C)C(=O)NCCC[N+](C)(C)C`, the Potency result in assay [1], in assay [2], in assay [3], in [4], in assay [6] and in assay [5] was “inactive” each time. Further, the result in assay [7] was inactive.
On to `CO`, for which the Potency entry in assay [1], in assay [2], in [3], in assay [4] and in [6] was “inactive” throughout. Also, the outcome in assay [7] was inactive.
`N[C@@H](CS)C(=O)O`: the Potency entry in assay [1], in assay [2], in [3], in [4] and in assay [6] was “inactive” each time. Besides, in assay [7], the compound was classed as inactive.
Regarding `COC(C(=O)O)c1ccccc1` (stereo not drawn), the Potency entry in [1], in assay [2], in assay [3], in assay [4] and in [6] was “inactive” throughout. The outcome in [7] was inactive.
In the case of `C=CC(=O)N1CCOCC1`, the Potency result in [1], in assay [2], in [3], in assay [4] and in [6] was “inactive” in each case. For the same compound, in [7], the compound was called inactive.
Regarding `CCC(=O)c1cccc(Cl)c1`, the Potency result in [1], in assay [2], in assay [3], in assay [4] and in assay [6] was “inactive” in each case. In addition, the compound was called inactive in [7].
As to `CCCCCCCCCCC1CO1` (stereo not drawn), the Potency result in assay [1], in [2], in assay [3], in assay [4] and in [6] was “inactive” throughout. The compound was called inactive in assay [7].
On to `CNc1ncnc2nc[nH]c12`, for which the Potency result in assay [1], in assay [2], in [3], in assay [4], in assay [6] and in assay [5] was “inactive” in each case. Also, in [7], the compound was called inactive.
As to `O=C(O)Cc1cc(I)c(Oc2cc(I)c(O)c(I)c2)c(I)c1`, the Potency entry in assay [1], in assay [3] and in [5] was “inactive” each time. In addition, the outcome in [8] was inactive.
Consider `CC/C=C\C#N`, for which the Potency entry in assay [1], in [9], in assay [3], in assay [4], in assay [6] and in assay [5] was “inactive” in each case. In addition, the compound was classed as inactive in assay [8] and in assay [7].
Regarding `O=S(=O)(c1cccc2cnccc12)N1CCCNCC1`, the Potency result in assay [1], in assay [9], in assay [3], in assay [6] and in assay [5] was “inactive” throughout. The outcome in [8] and in assay [7] was inactive.
As for `CC(CCO)CCCC(C)(C)O` (stereo not drawn), the Potency result in assay [1], in assay [9], in assay [3], in [4] and in [6] was “inactive” in each case. In [8], the call was inactive.
As to `Oc1ccc2c(c1)OC[C@@H](N1CCC(O)(c3ccc(F)cc3)CC1)[C@H]2O`, the outcome in assay [8] and in [7] was inactive. Besides, the Potency entry in [9], in assay [3], in assay [4] and in [6] was “inactive” each time. The Potency in assay [5] was 0.668 µM (active).
For `CC(C)(O)C(=O)c1ccc(OCCO)cc1`, the Potency result in assay [1], in [3], in assay [4], in assay [6] and in assay [5] was “inactive” in each case. In [8], the compound was classed as inactive.
`C(=C(c1ccccc1)c1ccccc1)c1ccccc1`: the Potency entry in assay [1], in [3] and in assay [6] was “inactive” each time. Moreover, the call in assay [8] was inactive. Further, the Potency in assay [9] was 1.54 µM (active); in [5] it was 17.2 µM (active).
Turning to `Cc1nc(-c2ccc(OCC(C)C)c(C#N)c2)sc1C(=O)O`, the Potency result in assay [2], in [3], in assay [10], in assay [6] and in assay [5] was “inactive” each time. Further, the call in [7] was inactive.
For the compound `c1ccc(SCCSc2ccccc2)cc1`, the Potency entry in [2], in assay [3], in assay [4], in assay [10] and in assay [6] was “inactive” in each case. Further, the compound was called inactive in [8] and in [7].
As for `COC(=O)C1=C(C)NC(C)=C(C(=O)OCC(C)=O)C1c1ccccc1[N+](=O)[O-]` (stereo not drawn), the Potency entry in assay [1], in assay [3], in assay [4], in [6] and in assay [5] was “inactive” throughout. Besides, the outcome in assay [7] was inactive.
